Compound activity (PubChem)
LDHA block: LDHA (human) enzyme inhibition. purified LDHA, NADH/diaphorase-resazurin fluorescence; hits give low values. activity change, % (values are at about 110 or 230 µM). 480,000 compounds, 0.15% hits. AID 1347041; in the data active = activity change below about -30%; inconclusive = mostly about -25% to -30%;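 note: plate controls were DMSO wells for no effect and wells without enzyme for full effect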
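Remaining NADH was detected by diaphorase (0.133 mg/mL) converting 37 µM resazurin to fluorescent resorufin, read at 0 and 20 minutes. The preceding 5-minute room-temperature reaction used 2 nM LDHA, 0.2 mM sodium pyruvate and 0.06 mM NADH at pH 7.4.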
p53 reactivator: re-activators of mutant p53; 320,000 compounds, 0.063% hits; Potency, µM (top dose mostly 92.2 µM), without a hit: at the top dose activity change, positive = activation, actives largely listed as activators; H1299 p53-A138V BP100-luciferase reporter, luminescence, 24 h; note: potency is the fitted concentration of half-maximal effect; % of control where 0% means no effect; nearly all actives have a fitted effect of over 45% in size
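H1299 (p53-null), stable ts p53-A138V + BP100-Luc; 1000 cells/well, Opti-MEM/10% FBS; cpd 4 pt, 1:5; 24 h, 37 deg C, 5% CO2; detection reagent 10 min RT; luminescence.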
BRCA1 expr up: activators of BRCA1 expression | MCF7-BRCA1-FFLuc reporter, luminescence, 48 h; response scale: scaled: vehicle 0%, 10 µM genistein 100% | Potency, µM (series often up to 46.1 µM), inactives show at the top dose activation, most hits filed as activators | 380,000 compounds, 1.1% hits; note: potency is the fitted concentration of half-maximal effect; nearly all actives have a fitted effect of over 80% in size
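Compounds are tested at multiple concentrations on MCF7 BRCA1-luciferase reporter cells seeded at 2000 per well; after 48 h, a single luminescence end-point is taken and curves fitted to the normalized data.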
PTHR1 ag: activates the human parathyroid hormone receptor PTHR1 | Q03431 | HEK293 GP2 PTHR1 cells, GloSensor cAMP luminescence, 1 h | Potency, µM (titrated, usually from 115 µM), without a hit: at the top dose activation, usual class: activators | 410,000 compounds, 0.075% hits; note: potency is the fitted concentration of half-maximal effect; nearly all actives have a fitted effect of over 55% in size
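HEK-293-derived GP2 cells expressing PTHR1 and a GloSensor cAMP reporter, 3,000/well, plated overnight, given luciferin plus IBMX (each 0.5 mM as added) for 1 h at 37 °C, then compound for 1 h at 37 °C. Luminescence was read after 15 min at room temperature.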
RGS4 inhibitor: human RGS4 inhibition | P49798 | Transcreener GDP fluorescence polarization, RGS4-accelerated GTP hydrolysis | Potency, µM (titrated, usually from 114 µM), inactives show top-dose activity change, negative = inhibition, hits mostly inhibitors | 390,000 compounds, 0.039% hits | AID 504845; note: potency is the fitted concentration of half-maximal effect; % is set by controls: 0 for no effect and ±100 for the full control effect; nearly all actives have a fitted effect of over 75% in size
Target sequence (P49798 whole entry, looked up): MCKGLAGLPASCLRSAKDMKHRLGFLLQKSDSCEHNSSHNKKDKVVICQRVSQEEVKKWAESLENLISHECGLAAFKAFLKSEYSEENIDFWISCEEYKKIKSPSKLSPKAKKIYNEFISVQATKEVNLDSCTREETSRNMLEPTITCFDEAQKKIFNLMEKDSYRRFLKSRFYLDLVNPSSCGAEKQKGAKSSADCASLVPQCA
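MLSMR compounds (23 nl, pin-transferred) preincubated 10 min at room temperature with a 500nM (2x) first reagent, then RGS4 at 900nM (2x) plus Transcreener GDP mix added; fluorescence polarization (620/688 nm) read before and after 90 min at 30 °C.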
Numbers without * were called inactive; i = inactive; ? = inconclusive; . = no result given; [ ] = another dose, or the depositor's remark. Hits are enriched below; roughly 1.1% of the tested compounds scored in any of these assays. Unless noted, calls come from the whole dose curve; as a rule, active = well fitted curve in the direction sought with a large enough effect; inconclusive = small, poorly fitted or top-dose-only effect, or another doubt; inactive = no such curve, though single readings can be large; an effect the other way counts as inactive or inconclusive.

SMILES | LDHA block | p53 reactivator | BRCA1 expr up | PTHR1 ag | RGS4 inhibitor
O=C(NCc1n[nH]c(=O)c2ccccc12)c1ccc(Cl)cc1 | 0.8 | . | . | . | .
CC(=O)Oc1ccc(-c2cc3ccc(OC(C)=O)cc3oc2=O)cc1 | -9.0 | . | 5.62µM* | i | 25.5%
CCOC(=O)c1ccc(NC(=O)Cn2nnc3ccccc32)cc1 | -2.8 | ? | 3.98µM* | -21.8% | 7.8%
Cc1ccccc1S(=O)(=O)N1C[C@H]2CON(C)[C@H]2C[C@H]1c1cccc(-c2ccccc2)c1 | 2.6 | . | -24.7% | i | 7.4%
CC(C)(C)c1ccc(S(=O)(=O)c2cnc(SCC(=O)Nc3ccc(F)c(Cl)c3)[nH]c2=O)cc1 | -49.3* | . | 8.3% | i | ?
CN(C)c1nc2ccc(OCCN3CCCCC3)cc2s1 | -2.5 | ? | 11.2µM* | -5.6%[57.5 µM] | -10.2%
O=C(CNC(=O)c1ccccc1F)Nc1ccc2c(c1)CCC2 | -0.2 | ? | 3.98µM* | i | -10.0%
O=C(Nc1cccc(-c2ccc(N3CCOCC3)nn2)c1)c1cccc(Cl)c1 | -2.2 | . | 7.08µM* | -4.1% | .
CN1C(=O)c2ccccc2NC1c1cc2ccccc2[nH]c1=O (configuration not stated) | 15.0 | . | . | . | .
CSCC(=O)N1CCc2ccc(NC(=O)c3ccccc3Cl)cc2C1 | -1.5 | . | 10µM* | -69.2% | -6.6%
COc1ccc(C(O)c2ncc(-c3cccc(OC)c3)[nH]2)cc1 (configuration not stated) | -5.9 | . | 16.2% | i | .
Cc1ccccc1NC(=O)c1ccc2c(Cl)c3c(nc2c1)CCCC3 | -2.7 | . | . | . | .
Cn1cc(CNC(=O)c2ccc3nc(Cc4ccccc4F)oc3c2)cn1 | -3.0 | 12.1% | 101.6% | i | 3.9%
Cc1sc2nc(C(C)Sc3nnnn3C3CC3)[nH]c(=O)c2c1C (configuration not stated) | 1.6 | . | . | . | .
Cc1[nH]nc2c1-c1nc3ccccc3nc1C(C)(C)C2 | 5.2 | 17.3% | -58.9% | 28.2µM* | 19.5%
Brc1cccc[n+]1CCC[n+]1ccccc1Br | -65.1* | . | -4.8% | . | .
COc1ccc(C(=O)NCCN2CCOCC2)c(OC)c1 | 2.4 | -2.3% | -5.8% | -1.7% | -21.9%
CC(C)C(=O)N1CCN(c2nc3c([nH]2)c(=O)n(C)c(=O)n3C)CC1 | -3.2 | . | . | . | .
O=C(C1=C(O)C(=O)N(CCCn2ccnc2)C1c1ccncc1)c1cc2ccccc2o1 (configuration not stated) | 5.9 | . | . | . | .
Cc1ccc(CSc2nnc(-c3ccco3)o2)cc1 | 0.0 | 26.2% | 5.01µM* | -68.7% | 7.2%
Cc1[nH]n(-c2cccc(Cl)c2)c(=O)c1C=NCC(C)C | -7.9 | 9.3% | 10µM* | -24.1% | 3.6%
COc1cccc(-c2cnc(C(O)c3ccc(F)cc3)[nH]2)c1 (configuration not stated) | -11.9 | . | 12.6µM* | -0.1% | .
N#C/C(=C\c1cccs1)C(=O)Nc1nccs1 | -1.3 | 9.2% | 14.1µM* | -31.9% | ?
O=Cc1ccc(OCc2ccc(Cl)c(Cl)c2)cc1 | 3.3 | . | . | . | .
COCCn1c(C)cc(C(=O)COC(=O)Cc2n[nH]c(=O)c3ccccc23)c1C | -3.2 | -0.8% | 8.91µM* | 15.3% | 11.5%
SMILES | LDHA block | p53 reactivator | BRCA1 expr up | PTHR1 ag | RGS4 inhibitor
Cc1ccc(OCc2cc(C(=O)NCCn3cccn3)no2)cc1C | -0.7 | 10.5% | 29.5% | -53.7% | -8.3%
O=C1O/C(=C/Br)CCC1c1cccc2ccccc12 (configuration not stated) | . | . | . | . | 9.47µM*
O=C1/C(=C/N(C(=O)c2ccco2)c2ccc(Cl)cc2)Sc2ccccc21 | -12.1 | 28.2µM* | 1.3% | -42.6% | -20.5%
COc1ccc(/C=C2\C(=O)ON=C2c2ccccc2)cc1 | -31.8* | 9.7% | -33.3% | -9.0% | -100.2%[56.9 µM]
Cc1ccc2c(CC(=O)Nc3sccc3C(N)=O)coc2c1 | 4.1 | -2.9% | 1.26µM* | -31.5% | -38.0%
O=C1ON=C(c2ccccc2)/C1=C/c1cccnc1 | -6.7 | -1.3% | 14.7% | ? | 25.9%
COc1ccc(C(CC(=O)Nc2nccs2)n2cccc2)cc1 (configuration not stated) | -1.0 | ? | 6.31µM* | -0.7%[57.5 µM] | 9.9%
COc1ccc(-c2ocnc2C(=O)NCc2cc(OC)ccc2OC)cc1 | -0.4 | . | . | . | .
COc1cccc(S(=O)(=O)c2cc3ccc(OC)cc3oc2=O)c1 | 0.3 | . | . | . | .
O=C(c1cc2cc3ccc(Cl)cc3nc2o1)N1CCCCCC1 | -3.8 | ? | 2.24µM* | -12.4% | 7.2%
CCN(CC)C(=O)c1ccc(COc2ccccc2Br)o1 | -6.3 | 6.3% | 7.08µM* | -21.2%[57.5 µM] | -17.2%
COc1ccc(NC(=O)c2cc([N+](=O)[O-])ccc2O)cc1 | -38.1* | -11.3% | ? | -41.4% | 1.2%
COCCC1CCCCN1C(=O)c1ccc2nc(Cc3ccccc3F)oc2c1 (configuration not stated) | -0.7 | 11.9% | 7.94µM* | -31.4% | 5.7%
COC(=O)C(NC(=O)c1ccccc1OC)(Nc1nc(C2CC2)cs1)C(F)(F)F (configuration not stated) | -2.7 | . | . | . | .
CCN(Cc1ccccc1)C(=O)CSc1nc2cn(CC)nc2c(=O)n1Cc1ccc(C)cc1 | 7.2 | . | . | . | .
O=C(Nc1ccc(O)cc1)c1ccc(NC(=O)c2cccs2)cc1 | -6.0 | 17.4% | 3.98µM* | -3.3% | -21.3%
Cc1nnc(NC(=O)c2ccc3c(c2)OCO3)s1 | -4.1 | 9.1% | 5.62µM* | -2.0% | 6.7%
O=C(O)c1ccc(Cn2nnc3sc4c(c3c2=O)CCCC4)cc1 | -8.6 | 19.4% | 7.94µM* | i | 18.0%
CC(C)NC(=O)Nc1cccc(-c2noc(-c3cccs3)n2)c1 | -0.7 | . | . | . | .
O=C(Cc1ccccc1)Nc1cccc(-c2nnc(-c3ccco3)o2)c1 | -1.6 | 2.4% | 16.3% | i | -6.7%
Cc1cc2nc(N)sc2cc1[N+](=O)[O-] | -1.3 | 12.1% | 12.6µM* | i | -9.8%
C[n+]1c(/C=C/c2ccc(O)cc2)ccc2ccccc21 | -1.4 | ? | -1.4% | -15.0% | -31.0%
Nc1nc(CSC(=S)N2CCCCC2)nc(Nc2ccccc2)n1 | -5.3 | 2.0% | 14.1µM* | i | -13.2%
Cc1ccc(S(=O)(=O)N2CCN(CCNC(=O)COc3ccc(C(C)C)cc3)CC2)cc1 | 12.1 | . | . | . | .
Cc1ccc(C(=O)Nc2ccc3ncccc3c2)cc1 | 5.3 | -3.5% | ? | -22.6% | -26.2%
